Among the test systems are SK-MEL-2 melanoma; EKVX NSCLC; SN12C renal; UO-31 renal; TK-10 renal; ACHN renal; CAKI-1 renal; A498 renal; CCRF-CEM leukemia; MOLT-4 leukemia.
Experiment in all cases: NCI-60 one-dose screen, 48 h (100 = growth as untreated, 0 = no growth, -100 = all killed)
Holding throughout (conditions): 10 µM unless noted

About 83,000 compounds went through this panel and 20% of them were active in at least one assay; those are over-represented in the sample as a whole.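 Results are percent growth after 48 hours of single-concentration exposure. 100 means growth as in untreated cells, lower positive values show inhibition; negative values down to -100 show cell death.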 Unmarked numbers belong to inactive results. The source made the active and inactive calls. Rule for the calls: active = growth percent below 10; inactive = the rest.

As for `CCCCCCCCCc1ccc(C(=O)Nc2cc(C)ccc2C(=O)OC)cc1`, the growth in the experiment on SK-MEL-2 melanoma is 111%; in the experiment with EKVX NSCLC it was 109%; in the experiment with SN12C renal, 101%; in the experiment with UO-31 renal, 98.4%; in the experiment with TK-10 renal it was 121%; in the experiment on ACHN renal it was 109%. For the same compound, the growth is 98.8% in the experiment with CAKI-1 renal, 128% in the experiment with A498 renal, 87.9% in the experiment with CCRF-CEM leukemia and 97.5% in the experiment on MOLT-4 leukemia.

With `COc1ccc2c(c1)N=c1c-2cc2c(O)[nH]c(=S)n2c1=O`, the growth in the experiment with SK-MEL-2 melanoma was 41.9%; in the experiment with EKVX NSCLC, 48.7%; in the experiment on SN12C renal it was 35.6%; in the experiment on UO-31 renal it was 47.8%; in the experiment on TK-10 renal, 73.5%; in the experiment with ACHN renal it was 44.9%. Also, the growth was 29.7% in the experiment on CAKI-1 renal, 105% with A498 renal, 11.1% with CCRF-CEM leukemia and 35.1% with MOLT-4 leukemia.

Consider `C[C@@H](Nc1c(C#N)cnc2ccc(-c3cnc4[nH]ncc4c3)cc12)c1ccccc1`, for which the growth is -24.8% (active) in the experiment with SK-MEL-2 melanoma; -31.9% (active) in the experiment on EKVX NSCLC; 11.3% with SN12C renal; 8.19% (active) with UO-31 renal; -6.48% (active) in the experiment on TK-10 renal; 4.37% (active) in the experiment on ACHN renal. In addition, the growth is 4.1% (active) with CAKI-1 renal, -40.2% (active) in the experiment on A498 renal, 0.263% (active) in the experiment on CCRF-CEM leukemia and -34.5% (active) in the experiment with MOLT-4 leukemia.

Consider `COc1cc2cc(C(=O)N3C[C@@H](CCl)c4c3cc(OC(=O)N(CCC(=O)N3CCN(C)CC3)[C@H]3CCSSC3)c3ccccc43)[nH]c2c(OC)c1OC`, for which the growth with SK-MEL-2 melanoma is -85% (active); in the experiment with EKVX NSCLC, -67.7% (active); in the experiment on SN12C renal, -10.3% (active); with UO-31 renal, -26.9% (active); in the experiment on TK-10 renal, 8.66% (active); in the experiment with ACHN renal it was -6.81% (active). In addition, the growth is 13.7% in the experiment with CAKI-1 renal, -19.6% (active) in the experiment on A498 renal, 32% with CCRF-CEM leukemia and -9.57% (active) in the experiment with MOLT-4 leukemia.

As to `NC(=Nc1ccc(OCCCCCCCCn2cnnn2)cc1)c1ccccc1`, the growth is 21% in the experiment with SK-MEL-2 melanoma; 40% in the experiment with EKVX NSCLC; 27% in the experiment with SN12C renal; 41.6% with UO-31 renal; 64.8% in the experiment with TK-10 renal; 32.3% with ACHN renal. Further, the growth was 35.2% with CAKI-1 renal, 114% in the experiment on A498 renal, 19.6% with CCRF-CEM leukemia and 20.9% in the experiment with MOLT-4 leukemia.

For the compound `O=C(NC(=S)N1CCN(c2ncnc3c2cnn3-c2ccccc2)CC1)c1ccc(F)cc1`, the growth is 91.6% in the experiment on SK-MEL-2 melanoma; 86.2% in the experiment on EKVX NSCLC; 64.9% with SN12C renal; 74.4% with UO-31 renal; 140% with TK-10 renal; 79.6% in the experiment on ACHN renal. The growth in the experiment with CAKI-1 renal was 84.8%; in the experiment on A498 renal, 124%; in the experiment on CCRF-CEM leukemia, 63.2%; in the experiment with MOLT-4 leukemia it was 45.2%.

`COc1cc(/C=C/C(=O)c2cnn(-c3cc(=O)[nH]c4ccc(Cl)cc34)c2C)cc(OC)c1OC`: the growth is -80.6% (active) in the experiment on SK-MEL-2 melanoma; -4.28% (active) with EKVX NSCLC; 0.0215% (active) with SN12C renal; -72.6% (active) with UO-31 renal; 0.154% (active) in the experiment on TK-10 renal; -35.4% (active) with ACHN renal. The growth was -68.4% (active) in the experiment on CAKI-1 renal, -21.5% (active) with A498 renal, -16.7% (active) in the experiment on CCRF-CEM leukemia and -10.9% (active) in the experiment on MOLT-4 leukemia.

With `CCCn1c(NC(=O)c2cccc(C(N)=O)c2)nc2ccc(CN3CCCCC3)cc21`, the growth is 105% in the experiment on SK-MEL-2 melanoma; 103% in the experiment with EKVX NSCLC; 88% with SN12C renal; 65.3% in the experiment with UO-31 renal; 99.3% in the experiment with TK-10 renal; 60.3% in the experiment with ACHN renal. Further, the growth with CAKI-1 renal was 50.2%; in the experiment on A498 renal it was 159%; with CCRF-CEM leukemia, 96.4%; in the experiment on MOLT-4 leukemia it was 98.9%.

Regarding `CC1=C(C(=O)OCc2ccccc2)C(c2cccc3ccccc23)n2c(nc3ccccc32)N1` (stereo not given), the growth was 18% in the experiment on SK-MEL-2 melanoma; 41.9% with EKVX NSCLC; 30.6% in the experiment with SN12C renal; 34.2% in the experiment with UO-31 renal; 66.6% in the experiment on TK-10 renal; 41.1% in the experiment with ACHN renal. Moreover, the growth with CAKI-1 renal was 30.5%; in the experiment with A498 renal, 62.6%; in the experiment on CCRF-CEM leukemia it was 25.8%; in the experiment with MOLT-4 leukemia it was 32.3%.

Consider `O=C(N/N=C/c1occc1Br)c1[nH]c2ccc(Br)cc2c1-c1ccccc1`, for which the growth in the experiment on SK-MEL-2 melanoma is -88.8% (active); with EKVX NSCLC, -94.1% (active); with SN12C renal, -83.8% (active); in the experiment on UO-31 renal, -87.1% (active); with TK-10 renal it was -76.5% (active); in the experiment with ACHN renal, -100% (active). Besides, the growth in the experiment with CAKI-1 renal is -91.5% (active); in the experiment on A498 renal, -89.6% (active); in the experiment on CCRF-CEM leukemia it was 4.68% (active); in the experiment on MOLT-4 leukemia, -15.2% (active).

Consider `COc1ccc(-c2cc(C(=O)Oc3ccc(C=O)cc3OC)nn2-c2ccc(S(C)(=O)=O)cc2)cc1`, for which the growth in the experiment with SK-MEL-2 melanoma is 110%; in the experiment with EKVX NSCLC it was 98%; with SN12C renal it was 90.7%; in the experiment with UO-31 renal it was 78.2%; with TK-10 renal it was 147%; in the experiment on ACHN renal, 106%. The growth with CAKI-1 renal is 98.3%; in the experiment with A498 renal, 126%; with CCRF-CEM leukemia it was 83.6%; in the experiment with MOLT-4 leukemia, 86.6%.

In the case of `Cc1ccc(/C=C/C(=O)c2ccc(S(=O)(=O)NCCNc3nc(N(C)C)nc(N4CCOCC4)n3)cc2)cc1`, the growth in the experiment with SK-MEL-2 melanoma is 94.1%; in the experiment on EKVX NSCLC, 82.6%; in the experiment on SN12C renal, 86.4%; in the experiment on UO-31 renal, 73.2%; in the experiment on TK-10 renal, 112%; with ACHN renal it was 101%. For the same compound, the growth in the experiment with CAKI-1 renal was 64.6%; in the experiment with A498 renal, 96%; in the experiment with CCRF-CEM leukemia, 52.1%; with MOLT-4 leukemia, 13.5%.

With `O=C(NN1C(=O)/C(=C/C=C/c2ccc([N+](=O)[O-])o2)SC1=S)c1ccncc1`, the growth with SK-MEL-2 melanoma is -79.3% (active); in the experiment on EKVX NSCLC, -92% (active); in the experiment on SN12C renal, -99.9% (active); in the experiment with UO-31 renal it was -97.2% (active); with TK-10 renal, -91% (active); in the experiment with ACHN renal it was -100% (active). Further, the growth in the experiment with CAKI-1 renal is -100% (active); with A498 renal, 18.9%; in the experiment on CCRF-CEM leukemia, -43.9% (active); in the experiment on MOLT-4 leukemia, -38.8% (active).

With `O=C(CSc1nnc(-c2ccc(-c3nc4ccccc4[nH]3)cc2)o1)Nc1ccccc1`, the growth is 91.4% with SK-MEL-2 melanoma; 93.9% with EKVX NSCLC; 79.7% in the experiment on SN12C renal; 104% with UO-31 renal; 106% with TK-10 renal; 23.1% in the experiment with ACHN renal. Also, the growth with CAKI-1 renal is 86%; in the experiment with A498 renal, 130%; in the experiment on CCRF-CEM leukemia it was 59%; in the experiment with MOLT-4 leukemia, 27.4%.

Take `COc1ccc2c(c1)C(=O)N(C)C2C1c2c(cc3c(c2OC)OCO3)CCN1C` (stereo not given): the growth is 57.5% in the experiment on SK-MEL-2 melanoma; 62.6% in the experiment on EKVX NSCLC; 76.9% in the experiment on SN12C renal; 49.4% with UO-31 renal; 78.6% in the experiment on TK-10 renal; 46.5% with ACHN renal. Also, the growth in the experiment on CAKI-1 renal was 31.6%; in the experiment with A498 renal, 91.5%; in the experiment with CCRF-CEM leukemia, 66.3%; in the experiment with MOLT-4 leukemia, 46.4%.

(Values after PubChem BioAssay (NCI).)
